According to PubChem BioAssay AID868 (SRMLSC, 2007):
Out of some 190,000 compounds screened, about 3,500 (1.8%) were called active.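 How the source made its calls: active means inhibition above a set limit, 3 SD over mean compound inhibition (cut at about 8.4% in these data); inactive means the rest.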 The sample as a whole holds a higher share of actives than the screen did.

experiment: inhibitors of the yeast RAM network, primary screen, dse1pr::URA3 reporter, 5-FOA selection (AID 868);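 further: 0% = DMSO-only wells with no growth and 100% = 10 µM 1-NA-PP1 full growth; inhibition rescues growth on 5-FOA so higher OD means more RAM inhibition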; details: S. cerevisiae dse1pr::URA3 reporter, 5-FOA growth OD615, 2 d; at 50 µM; hits give high values; analog-sensitive cbk1-as2 kinase mutant strain

Compound	inhibition
COc1ccc(C(=O)NC(=S)Nc2ccc(N3CCCC3)cc2)cc1OC	12.4% (active)
Nc1ncnc(Nc2cccc(Cl)c2Cl)n1	0.27% (inactive)
O=C(NC(=S)Nc1cccc(-c2ccc(CO)o2)c1)c1cccs1	9.61% (active)
Oc1c(Cl)cc(Cl)c(Cl)c1Cc1c(O)c(Cl)cc(Cl)c1Cl	12% (active)
N#Cc1c(C(F)(F)F)cc(-c2ccc(Cl)cc2)nc1SCC(=O)O	2.99% (inactive)
COc1ccccc1CNC(=O)CCn1c(=O)sc2ccccc21	8.77% (active)
Cc1ccc(-n2nc(C)c(/C=N/NC(=O)c3cccs3)c2Cl)cc1	5.29% (inactive)
Cc1ccc(CN2CCC(N3CCC(C(=O)NCC4CCCO4)CC3)CC2)o1 (stereo not drawn)	1.95% (inactive)
Cn1c(=O)c2c(ncn2CCc2ccccc2)n(C)c1=O	0.37% (inactive)
CN(CC(=O)N1CCN(c2ccccc2)CC1)S(=O)(=O)c1cccs1	1.71% (inactive)
Cc1ccc(NC2=C(Cl)C(=O)OC2OC(=O)c2ccccc2C)cc1 (stereo not drawn)	12.9% (active)
CCCC(=O)OCC(=O)Nc1cc(Cl)ccc1[N+](=O)[O-]	0.82% (inactive)
COCc1c(N)c(C)nc(Cl)c1C#N	0.6% (inactive)
Cc1cccc(NC(=O)Cn2c(=O)n(Cc3ccccc3)c(=O)c3c(C)c(C)sc32)c1	2.47% (inactive)
CCOC(=O)C/C(C)=N\Nc1ccc([N+](=O)[O-])cc1[N+](=O)[O-]	0% (inactive)
CC(C(=O)NC1CCCC1)N(c1ccc(Oc2ccccc2)cc1)S(C)(=O)=O (stereo not drawn)	-0.13% (inactive)
CCCCN(C)c1ccc([N+](=O)[O-])cc1	-1.26% (inactive)
COc1ccc(CCNc2nc(-c3cccc(NC(C)=O)c3)cs2)cc1OC	-0.26% (inactive)
Cc1nn(-c2ccccc2)c(C)c1NC(=O)CCl	3.63% (inactive)
COc1ccc(S(=O)(=O)NC(C)C(=O)Nc2cccc([N+](=O)[O-])c2)cc1 (stereo not drawn)	0.38% (inactive)
O=C(COC(=O)c1n[nH]c2ccccc12)NCc1ccccc1	8.45% (active)
CCN1CCc2c(C#N)c(NCc3ccccc3)nc(NCCO)c2C1	1.86% (inactive)
CCN(CC)S(=O)(=O)c1ccc2[nH]cc(C(=O)NCCc3ccccc3)c(=O)c2c1	6.86% (inactive)
O=C(c1ccc(Cl)c([N+](=O)[O-])c1)N1CCN(c2ccccc2)CC1	-1.05% (inactive)
Cc1ccc(CCC(=O)Nc2ncc(Cc3cc(Cl)ccc3Cl)s2)o1	14% (active)

Compound	inhibition
CCCCN1C(=O)c2ccc(C(=O)Nc3ccc(S(=O)(=O)N(C)C)cc3)cc2C1=O	3.73% (inactive)
CC(=O)Nc1ccc(SCC(=O)Nc2ccccc2Oc2ccccc2)cc1	1.01% (inactive)
CC(=O)Oc1c(C(=O)c2nnc(C)o2)c(=O)n(Cc2ccccc2)c2ccccc12	1.56% (inactive)
O=C(NCc1ccccc1)[C@H]1C[C@@H]1[C@H](NP(=O)(c1ccccc1)c1ccccc1)c1ccccc1	19% (active)
CC(=O)N1CCN(c2cccc(C)c2C)CC1	2.09% (inactive)
Cc1cccc(NC(=S)N2CCCC(c3nc4ccccc4[nH]3)C2)c1 (stereo not drawn)	1.53% (inactive)
O=C(CSCC(=O)Nc1cccc([N+](=O)[O-])c1)Nc1ccccc1	0.64% (inactive)
CCSc1nc(C)nc2c1oc1ccccc12	3.79% (inactive)
CCCCOC(=O)Nc1sc2nc(C)cc(C)c2c1-n1cccc1	9.53% (active)
Cc1cnc(NC(=O)CSc2nnc(-c3ccc(Cl)cc3Cl)n2N)s1	2.06% (inactive)
Cc1ccc(C2CC(=O)NC(SCC(=O)OCc3ccccc3)=C2C#N)o1 (stereo not drawn)	0.38% (inactive)
Cc1[nH][nH]c(=O)c1N=Nc1ccccc1	2.99% (inactive)
Cc1ccc(NC(=O)C(=O)NCc2ccco2)c(C)c1	4.33% (inactive)
CN(C)CCCO/N=C(\c1ccccc1)c1ccncc1	1.14% (inactive)
Cc1nn(-c2ccccc2)c(C)c1/C=N/NC(=O)CSc1nc2ccccc2c(=O)n1-c1ccccc1	2.56% (inactive)
CCc1ccccc1NC(=S)N(CCN1CCCCCC1)Cc1ccco1	-0.63% (inactive)
CCC1=C/C(=C\c2ccc3c(c2)OCO3)C(=O)S1	5.39% (inactive)
C/C(N)=C(/C#N)C(=O)COC(=O)c1cc(-c2cccc(Br)c2)nc2ccccc12	4.74% (inactive)
CCO/N=C(/C)c1c(O)cc(-c2ccccc2)n(-c2ccccc2)c1=O	4.11% (inactive)
COc1ccc(-c2noc(-c3cccc(OC)c3OC)n2)cc1OC	8.94% (active)
C/C=N/NC(=O)CCCC(=O)N/N=C/C	0.88% (inactive)
Cc1ccc2[nH]cc(CCNC(=O)c3ccc([N+](=O)[O-])cc3)c2c1	-1.27% (inactive)
C=CS(=O)c1sc(Cl)c(N2CCOCC2)c1[N+](=O)[O-] (stereo not drawn)	-1.6% (inactive)
COc1ccc(OCC(=O)Nc2ccc(N3CCC(C)CC3)cc2)cc1	-0.73% (inactive)
COc1cccc(-c2nc3cc(C)ccc3o2)c1	2.42% (inactive)

Compound	inhibition
CCn1c(=O)cc(O)c2ccccc21	-0.4% (inactive)
CCCCNC(=O)CSc1nc2ccc(NC(=O)CSc3nnc(N)s3)cc2s1	2.71% (inactive)
N/C(=N\OC(=O)CCCC(=O)O)c1ncc(C(F)(F)F)cc1Cl	1.61% (inactive)
COc1cc(/C=C(\C#N)C(=O)Nc2ccc3ccccc3c2)c([N+](=O)[O-])cc1OC	-0.51% (inactive)
N#Cc1ccc(-c2ccc(F)cc2)nc1Sc1ccccc1	9.92% (active)
CC(C)(C)C(=O)N(Cc1ccccc1)c1ccccn1	-0.12% (inactive)
O=C(c1cccc2ccccc12)N1CCN(c2ccccc2F)CC1	-0.35% (inactive)
O=C(O)CCC(=O)N(Cc1ccco1)c1nc(-c2ccccc2)cs1	3.13% (inactive)
Cc1cc(C)cc(NC(=O)CSc2ccccc2)c1	1.47% (inactive)
CC(C)C(=O)Nc1oc(-c2ccccc2)cc1C#N	1.62% (inactive)
Cc1ccc(S(=O)(=O)c2c(N)n(C)c3nc4ccccc4nc23)cc1	12.3% (active)
N#C/C(=C\C1=C(N2CCOCC2)C(=C\c2ccccc2)/CC1)C(=O)Nc1ccccc1F	11.8% (active)
COC(=O)c1sc(NC(=O)c2csc3c2CCCC3)nc1C	3.89% (inactive)
CCOC(=O)C(C)n1nc(-c2ccccc2)c2ccccc2c1=O (stereo not drawn)	0.13% (inactive)
COc1ccc(C(=O)/C=C/c2ccc(OC3CSC3)cc2)cc1	9.21% (active)
Cc1ccsc1C1C(C#N)=C(N)OC2=C1C(=O)CC(C)C2 (stereo not drawn)	2.12% (inactive)
CCOc1ccc(/C=N/Nc2nncc(-c3ccccc3)n2)cc1OC	-0.12% (inactive)
O=c1c([N+](=O)[O-])cccn1Cc1ccc(F)cc1Cl	-0.54% (inactive)
O=C(Nc1ccc2c(c1)CCC2)c1ccc(Br)s1	1.86% (inactive)
COc1cccc(CNn2cn[nH]c2=S)c1OCc1ccccc1	1.01% (inactive)
NC(=O)CCC(NS(=O)(=O)c1ccc(Cl)cc1)C(=O)NCc1ccccc1Cl (stereo not drawn)	2.16% (inactive)
CCOCCCNCc1cc(Br)ccc1OCC	1.92% (inactive)
CC(=O)c1ccc(N2CCN(C(=O)c3ccc4nc[nH]c4c3)CC2)cc1	2.3% (inactive)
CCN(CCn1cccn1)Cc1nc(-c2ccc(C(=O)OC)cc2)no1	0.13% (inactive)
O=C1/C(=C/c2cccs2)CCc2ccccc21	-0.39% (inactive)

Compound	inhibition
S=C(NCc1ccc(Cl)cc1)NC1CCCCC1	10.9% (active)
COc1cc(/C=C2/C(=O)ON=C2C)ccc1OCc1ccccc1F	11.4% (active)
COc1cc(OC)c(C(=O)OC(C)C(=O)Nc2cc(C(F)(F)F)ccc2Cl)cc1OC (stereo not drawn)	0.5% (inactive)
NS(=O)(=O)c1cccc(NC(=O)CSc2nc3ccccc3n2-c2ccccc2)c1	6.21% (inactive)
CC(C)(C)c1ccc(/C=C2\SC(=O)N=C2N)cc1	3.69% (inactive)
O=C(NCCOc1ccccc1Cl)C(=O)Nc1ccccc1	4.17% (inactive)
CCOC(=O)N1CCN(C(=O)c2cc3c(-c4ccc(Cl)cc4)nn(C)c3s2)CC1	-0.35% (inactive)
CC(C)(C)n1nnnc1C(c1cccs1)N(Cc1cccnc1)CC1CCCO1 (stereo not drawn)	4.18% (inactive)
Cc1ccc(-c2csc(N(Cc3ccco3)C(=O)c3cccs3)n2)cc1	8.42% (active)
Cc1ccc(S(=O)(=O)N2CCOCC2)cc1C(=O)OC1CCCCC1=O (stereo not drawn)	0.38% (inactive)
Cc1cccc(OCCNC(=O)CSc2ccc(C(F)(F)F)cc2[N+](=O)[O-])c1	3.14% (inactive)
O=C(CN1C(=O)NC2(CCCCCC2)C1=O)NC1CC1	-0.87% (inactive)
COc1ccc(NC(=O)/C(C#N)=C\c2cc(OC)c(OCc3ccc(C(=O)O)cc3)cc2Br)cc1	8.75% (active)
CCc1cccc2c(=O)c(C(=O)NCCCOC)c[nH]c12	3.16% (inactive)
O=C(Nc1ccn(Cc2ccccc2)n1)c1cccc(F)c1	0% (inactive)
COc1ccc(Cl)cc1NC(=O)CNc1ccccc1F	-1.15% (inactive)
O=[N+]([O-])c1cc(S(=O)(=O)Nc2cccc(Cl)c2)ccc1N=Nc1c(O)[nH]c2ccccc12	7.97% (inactive)
CCc1ccc(/C=C2\SC(N3CCOCC3)=NC2=O)cc1	2.12% (inactive)
Cc1cc(C)c(NC(=S)N2CCCC2C(=O)O)c(C)c1 (stereo not drawn)	-0.25% (inactive)
COCCN1C(=O)N[C@@H](c2ccccc2)C(C(=O)OC)=C1C	0.8% (inactive)
C/C(=C\c1ccco1)C1Nc2cccc3cccc(c23)N1	8.69% (active)
CC1Cc2ccccc2N1S(=O)(=O)c1c(N)n(C)c(=O)n(C)c1=O (stereo not drawn)	-1.31% (inactive)
CCSc1nnc(-c2cc3c(s2)-c2ccccc2CC3)o1	2.39% (inactive)
